Assay outcomes deposited in PubChem by National Center for Advancing Translational Sciences (NCATS).
HTT aggregate = inhibitors of mutant huntingtin aggregate formation in PC12 cells; hit rate 1.1% among 220,000; PC12 HttQ103-GFP aggregates, Acumen cytometry, 40 h; AID 1688; Potency, µM (highest dose often 46.1 µM), for the others: at the highest dose activity change, negative = inhibition, hits mostly inhibitors; active = well fitted curve in the direction sought with a large enough effect; inconclusive = small, poorly fitted or top-dose-only effect, or another doubt; inactive = no such curve, though single readings can be large; an effect the other way counts as inactive or inconclusive; also: % is scaled to controls: 0 for no effect and ±100 for the full control effect; nearly all actives have a fitted effect of over 60% in size
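Compounds (qHTS titration) were added to PC12 cells expressing an ecdysone-driven HTT exon 1 Q103–GFP fusion after induction with 100 nM tebufenozide. Aggregate formation was measured as GFP objects in cell lysates.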
HTT ATP protect = protects HTT-Q103 PC12 cells, measured by ATP. hit rate 0.14% among 230,000. AID 1471. Potency, µM (highest dose often 56.4 µM), for inactives: cytoprotection (ATP increase), hits mostly activators. PC12 HTT-Q103 induced, cytoprotection, ATP luminescence, 40 h; active = well fitted curve in the direction sought with a large enough effect; inconclusive = small, poorly fitted or top-dose-only effect, or another doubt; inactive = no such curve, though single readings can be large; an effect the other way counts as inactive or inconclusive; also: % of control where 0% means no effect; nearly all actives have a fitted effect of over 45% in size
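Cells were plated at 1500 per well in phenol red-free DMEM with 5% equine and 5% calf serum. Tebufenozide (100 nM final) and compounds were added, then ATPlite reagent, and luminescence was read.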
JMJD2E inh = inhibitors of human JMJD2E histone demethylase | B2RXH2 | JMJD2E catalytic domain, FDH-coupled NADH fluorescence (FDH is formaldehyde dehydrogenase) | Potency, µM (top dose mostly 57.1 µM), for inactives: at the top dose activity change, negative = inhibition, hits mostly inhibitors | hit rate 1.6% among 230,000;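 also: 0% = wells with enzyme and -100% = buffer wells without enzyme; nearly all actives have a fitted effect of over 50% in size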
Target sequence (B2RXH2 1-337 limits assumed): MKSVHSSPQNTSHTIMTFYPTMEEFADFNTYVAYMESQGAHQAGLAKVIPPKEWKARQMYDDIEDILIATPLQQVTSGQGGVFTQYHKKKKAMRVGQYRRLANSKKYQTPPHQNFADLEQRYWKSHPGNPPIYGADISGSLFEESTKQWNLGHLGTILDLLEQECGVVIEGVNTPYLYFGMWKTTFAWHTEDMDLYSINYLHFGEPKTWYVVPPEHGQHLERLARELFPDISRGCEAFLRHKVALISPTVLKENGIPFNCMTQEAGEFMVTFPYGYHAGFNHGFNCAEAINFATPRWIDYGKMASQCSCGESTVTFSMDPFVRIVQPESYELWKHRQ
ALDH1A1 block = ALDH1A1 (human) enzyme inhibition | P00352 | Purified ALDH1A1, NADH fluorescence, propionaldehyde substrate | Potency, µM (top dose mostly 75.3 µM), without a hit: at the highest dose activity, negative = inhibition, usual class: inhibitors | hit rate 7.3% among 220,000;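 also: plate controls were no enzyme wells and a reference inhibitor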
HPGD block = HPGD (human) dehydrogenase inhibition; P15428; purified HPGD, NADH fluorescence kinetic, PGE2 substrate; Potency, µM, for inactives: at the highest dose activity change, negative = inhibition, actives largely listed as inhibitors; hit rate 4.3% among 150,000; AID 894; also: % is scaled to controls: 0 for no effect and ±100 for the full control effect
Target sequence (P15428 whole entry, looked up): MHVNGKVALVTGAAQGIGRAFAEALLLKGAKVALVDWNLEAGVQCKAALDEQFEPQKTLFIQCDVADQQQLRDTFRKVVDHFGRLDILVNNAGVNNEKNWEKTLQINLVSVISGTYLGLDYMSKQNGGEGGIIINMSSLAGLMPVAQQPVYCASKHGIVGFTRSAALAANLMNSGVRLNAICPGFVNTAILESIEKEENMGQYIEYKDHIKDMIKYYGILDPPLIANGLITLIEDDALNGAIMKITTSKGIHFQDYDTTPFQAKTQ
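NADH formation kinetics: reaction with 30 uM PGE2 and 1 mM NAD+ (final), 20 nM enzyme, Tris-HCl pH 8 with Tween 20, after 15 min compound preincubation at room temperature. Fluorescence change, last versus first of five reads.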
Lamin A splicing = LMNA splicing modulation; HeLa LMNA splicing GFP/RFP minigene ratio, 48 h; Potency, µM (highest dose often 46.1 µM), for inactives: top-dose ratio change, negative = inhibition, most hits filed as inhibitors; hit rate 0.01% among 200,000; active = well fitted inhibition curve with a large enough effect in the signal ratio, with a control signal flat, not every such curve was filed as active; inconclusive = small, poorly fitted or top-dose-only effect, or effect the other way, or a change in a side signal; the % refers to the signal ratio; also: % is scaled to controls: 0 for no effect and ±100 for the full control effect
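S3 HeLa stable clones carrying a lamin A-EGFP splicing minigene plus DsRed2 were seeded at 600 cells/well in Opti-MEM with 2% FBS, pin-dosed and incubated 48 h at 37°C. Acumen cytometry (488 nm) gave the GFP/RFP total-intensity ratio.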
* hit, by the source's call; u = inconclusive; x = no result shown; [ ] = remark or other dose. Sampled rows, rich in hits. Any-hit rate of the full collection: about 9.2%. Unless noted, calls follow the shape of the dose curve; as a rule, active = well fitted inhibition curve with a large enough effect (not every such curve was filed as active); inconclusive = small, poorly fitted or top-dose-only effect, or another doubt; inactive = no such curve, though single readings can be large or run the other way. Potency is read from the fitted curve at half-maximal effect.

SMILES	HTT aggregate	HTT ATP protect	JMJD2E inh	ALDH1A1 block	HPGD block	Lamin A splicing
Cc1ccc(NC(=S)NCc2ccco2)c(C)c1	25%[9.22 µM]	39%[10 µM]	0%	x	x	x
FC(F)(F)c1ccccc1-c1nccc(NCc2ccccc2)n1	x	10%	-3%	5%	-6%	3%
CC1CCC2C(=O)OC(COc3ccc(C(C)(C)C)cc3)CN2C1c1ccc(Br)cc1 (centres undefined)	x	u	x	22%[13.5 µM]	x	x
CC1(C)CC(c2nc(-c3ccc([N+](=O)[O-])cc3)cs2)CCO1 (centres undefined)	-3%	-20%	-13%	16µM*	x	-5%[46 µM]
COc1cc(CN2CCN(c3cccc(C)c3C)CC2)cc([N+](=O)[O-])c1O	6%	4%[10 µM]	u	u	x	u
C/C(=N/Nc1ccc(C)cc1)C1(C)N(O)C(C)(C)C(c2ccco2)=[N+]1[O-] (centres undefined)	-12%	-33%	u	25µM*	x	-6%[46 µM]
COCCCn1nnnc1SCC(=O)Nc1ccc2c(c1)OCCO2	-10%[9.22 µM]	-5%[10 µM]	4%	13µM*	x	u
O=C(NCSc1ccnc(SCNC(=O)c2ccc(F)cc2)n1)c1ccc(F)cc1	16%	12%[10 µM]	-23%	u	22µM*	7%
Cc1ccc(SCCNS(=O)(=O)c2ccc(F)cc2)cc1	-22%	2%[10 µM]	-1%	16µM*	-7%	-15%
CCC1=C2CC[C@H]3C(=O)N(CC)C(=O)[C@H]3[C@H]2[C@@]2(C)C(=NCC(=O)OC)OC(=O)N2C1=O	x	-9%	-5%	8%	-2%	x
CC(C)(C)c1ccc(/C=C/C(=O)N2CCOCC2)cc1	3%	-1%[0.074 µM]	3%	u	25µM*	1%
CC1(C)CC(=O)c2sc(NC(=O)CN3CCCCC3)nc2C1	9%	2%	-7%	20µM*	-20%	23%
O=C(Nc1ccc(F)c(F)c1)c1ccc(=O)n(Cc2ccc(F)cc2)c1	x	x	x	x	x	0%[46 µM]
Cc1cc(C)c(C#N)c(SCS(=O)Cc2ccccc2)n1 (centres undefined)	10%	-11%	6%	8.9µM*	u	u
Cc1cc(C)nc(N2CCC(C(=O)NCc3ccccc3F)CC2)n1	-11%[9.22 µM]	1%[10 µM]	u	10%	x	-1%[46 µM]
CCc1ccc(CCC(=O)O)nc1	x	8%[10 µM]	x	4%[13.5 µM]	-1%	x
CCNc1ccccc1	x	-16%	x	9%	-3%	x
S=c1[nH]nc(-c2ccncc2)n1/N=C/C(Cl)=C\c1ccccc1	-22%[9.22 µM]	0%[10 µM]	-7%	-14%	x	-12%[46 µM]
NS(=O)(=O)c1ccc(Nc2ccc([N+](=O)[O-])c3nonc23)cc1	-8%[9.22 µM]	8%[10 µM]	-11%	x	x	x
COc1cccc(-n2c(SCC(=O)Nc3nnc(C)s3)nc3c([nH]c4ccccc43)c2=O)c1	x	x	x	x	x	2%[46 µM]
COc1ccc(OCCn2c(NC(=O)c3ccco3)nc3ccccc32)cc1	10µM*	17%	-6%	-13%	-17%	u
CC(C)CCN(C(=O)Nc1ccc(Cl)c(Cl)c1)C1CCN(C(C)C)CC1	x	x	x	x	x	-23%[46 µM]
COc1cc(NC(=S)N2CCN(c3ccccn3)CC2)cc(OC)c1	8.9µM*	21%[10 µM]	-14%	-6%	x	-13%
CCOc1ccc(S(=O)(=O)NC2CCCCCC2)cc1	9%[9.22 µM]	38%[10 µM]	-4%	u	x	u
O=C(NCCCN1CCN(c2ccc(F)cc2)CC1)c1sc2ncccc2c1-n1cccc1	x	x	x	x	x	-3%[46 µM]
SMILES	HTT aggregate	HTT ATP protect	JMJD2E inh	ALDH1A1 block	HPGD block	Lamin A splicing
Cc1cccc(N2CC(O)=C(c3nc4ccccc4n3C)C2=N)c1	14%	-22%	3%	6%	11µM*	-5%
CCC(=O)Nc1ccc2nc(SCCOc3ccc(C)cc3)sc2c1	x	x	x	x	x	14%[46 µM]
CCn1c(SCc2ccccc2)nnc1C1CCN(S(=O)(=O)c2ccc(OC)cc2)CC1	-10%	-16%	5%	5µM*	-12%	-1%
CCSC(=S)c1c(C)[nH]n(-c2ccccc2)c1=O	-2%[9.22 µM]	9%[10 µM]	u	u	x	x
O=C(NCc1ccccn1)C1CCN(C(=O)c2cc3sccc3n2Cc2ccc(F)cc2)CC1	-14%	1%	-2%	u	x	1%[9.22 µM]
O=[N+]([O-])c1ccc(C[n+]2ccc(Cc3ccccc3)cc2)cc1	3%	-3%	u	25µM*	x	x
C#CCNC(=O)C1=C[C@H](c2cn(C(C)=O)c3ccccc23)C[C@H](OCc2ccc(CO)cc2)O1	-7%[9.22 µM]	-3%[10 µM]	u	u	x	x
CC[C@]1(O)C[C@@H]2CN(CCc3c([nH]c4ccccc34)[C@](C(=O)OC)(c3cc4c(cc3OC)N(C)[C@H]3[C@](O)(C(=O)OC)[C@@H](C(=O)OC)[C@@]5(CC)C=CCN6CC[C@@]43[C@@H]65)C2)C1	x	-75%	-20%	-8%	-13%	x
COCC(C)NC(=O)c1cc(-c2cccc(OC)c2)on1 (centres undefined)	14%	-19%	0%	7%	-13%	14%
N#CC1=C(SCC(=O)c2ccc(Cl)cc2)NC2=C(C(=O)CCC2)C1c1ccco1 (centres undefined)	14%	-107%	-4%	28µM*	-20%	1%
COc1cc(NC(=S)NC2CC2)c(OC)cc1Cl	20µM*	-5%[10 µM]	-6%	u	-5%	14%
CN1CCC(N(C)C(=S)NC(=O)c2cc(-c3cccc(Br)c3)nc3ccccc23)CC1	19%	-49%	-12%	u	x	1%[46 µM]
O=C(COc1ccccc1)NCC1CCCO1 (centres undefined)	1%	7%[10 µM]	-7%	12%	-21%	-11%
S=C(Nc1ccc(N2CCOCC2)cc1)Nc1ccc2snnc2c1	-20%	-28%	-26%	25µM*	x	u
Cc1c(N2C(=O)CSC2c2ccc(F)cc2)c(=O)n(-c2ccccc2)n1C (centres undefined)	2%[9.22 µM]	9%[10 µM]	-7%	x	x	x
CCC1=C2CC[C@H]3C(=O)N(C)C(=O)[C@H]3[C@H]2[C@@]2(C)C(=O)N(CC3CC3)C(=O)N2C1=O	x	-34%	-18%	2%	-13%	x
N#C/C(=N\Nc1ccccc1F)c1nc(-c2ccccc2)cs1	6%	-16%	4%	-1%	x	x
CCOCCCn1c(SCC(=O)NCc2ccco2)nc2c(sc3ccccc32)c1=O	-12%[1.84 µM]	-6%	u	u	-30%	10%
CCOC(=O)c1ccccc1NC(=O)c1nn(-c2ccc(C)cc2)c(=O)n(C)c1=O	x	x	x	x	x	8%[46 µM]
Cc1ccc(S(=O)(=O)NCCCCCC(=O)Nc2ccccc2C)cc1	-8%	x	0%	4µM*	-1%	-12%
CC(=O)NC(NC(=S)Nc1ccc(N=Nc2ccccc2)cc1)C(Cl)(Cl)Cl (centres undefined)	u	-14%	-2%	13µM*	-29%	u
CNC(=S)N1CCN(C(c2ccccc2)c2ccccc2)CC1	0%[9.22 µM]	14%[10 µM]	-13%	2µM*	x	u
